Assay [1] in a line: Caspase-3/7 induction in HepG2 cells by small molecules, qHTS assay (AID 1346978). Also: nearly all actives have a fitted effect of over 15% in size. In short, it runs like this: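 Caspase-3/7 induction was measured by Caspase-Glo 3/7 luminescence (30 min, room temperature) after a 17 hr compound exposure of wild-type HepG2 cells seeded at 2,000 per well and pre-incubated 5 hr.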
For orientation: In qHTS, concentration-response curves come from the screen itself.

Assay [2] is described as follows: Caspase-3/7 induction in CHO-K1 cells by small molecules, qHTS cell viability counter screen (AID 1346979). Also: nearly all actives have a fitted effect of over 35% in size. Also: potency is read from the fitted curve at half-maximal effect. The procedure, abridged:
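Cells (CHO-K1, wild type) are plated at 1,500 per well and incubated 5hr. Test compounds in DMSO are then pinned in, followed by 16hr at 37C and 5% CO2. Viability is read by CellTiter-Fluor fluorescence after 1hr.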

Assay [3] is described as follows: Caspase-3/7 induction in HepG2 cells by small molecules, qHTS cell viability counter screen (AID 1346981). Also: series mostly up to about 92 µM; nearly all actives have a fitted effect of over 30% in size. The procedure, abridged: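 HepG2, WT, 2,000 cells/well; 5 hr pre-incubation 37 C/5% CO2; compound pin-transferred from DMSO; 16 hr exposure; CellTiter-Fluor, 1 hr; fluorescence read.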
The target of assay [4] is Nuclear receptor subfamily 1 group I member 2 (Homo sapiens) (UniProt O75469). As to the kind of experiment: Human pregnane X receptor (PXR) small molecule agonists, qHTS assay (AID 1346982). Also: nearly all actives have a fitted effect of over 35% in size. Also: potency is read from the fitted curve at half-maximal effect. The procedure, abridged:
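Luciferase signal from ONE-Glo (30 min, room temperature) measured activation of hPXR-driven CYP3A4 reporter expression in PXR-Luc HepG2 cells treated with compounds for 24 hr at 37 C.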

For assay [5], the target named is Acetylcholinesterase (Homo sapiens) (UniProt P22303). Put plainly: Acetylcholinesterase (AChE) small molecule antagonists: colormetric cell-based qHTS assay (AID 1347395; calls by dose curve; also: nearly all actives have a fitted effect of over 30% in size). In short, it runs like this:
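Colorimetric read-out: DTNB detects thiocholine released when cellular AChE in SH-SY5Y cells hydrolyses acetylthiocholine. Cells attached overnight, received compound for 30 min at 37 C, then substrate mix for 90 min at 37 C.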

The target is the same in assay [6]. As to the kind of experiment: Acetylcholinesterase (AChE) small molecule antagonists: enzyme-based qHTS assay (AID 1347397; calls by dose curve; also: nearly all actives have a fitted effect of over 55% in size). The conditions noted are these: Potency: AChE enzyme activity inhibition. The procedure, abridged: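 Absorbance-based detection of thiocholine with DTNB served as the read-out. Recombinant human AChE was exposed to compound for 30 min at RT before a 10 min RT incubation with acetylthiocholine.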

Assay [7] has the same target. Put plainly: Acetylcholinesterase (AChE) small molecule antagonists: fluorescence cell-based qHTS assay (AID 1347398; calls by dose curve; also: nearly all actives have a fitted effect of over 50% in size). The settings on record: Potency: AChE activity. In short, it runs like this: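 Fluorimetric cell-based assay: intact SH-SY5Y cells, 30 min compound preincubation at 37 C, acetylthiocholine substrate with thiol probe Thiolite Green, 40 min RT development, fluorescence 490/520 nm.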

Assay [8] shares this target. As to the kind of experiment: Acetylcholinesterase (AChE) small molecule antagonists: enzyme-based qHTS assay with human liver microsomes (AID 1347399; calls by dose curve; also: nearly all actives have a fitted effect of over 60% in size). The settings on record: Potency: qHTS inhibition. In short, it runs like this: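 Recombinant human AChE (50 mU/mL in the enzyme mix) and human liver microsomes (0.25 mg/mL final) were preincubated with compound and NADPH (0.25 mg/mL final) for 30 min at 37 C. Acetylthiocholine/DTNB was then added; thiocholine was read colorimetrically after 10 min at room temperature.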

Assay [9] deals with Cytochrome P450 2D6 (Homo sapiens) (UniProt P10635). Put plainly: Cytochrome P450 Family 2 Subfamily D Member 6 (CYP2D6) small molecule antagonists: luciferase reporter qHTS assay (AID 1671196). Also: nearly all actives have a fitted effect of over 50% in size. Also: potency is read from the fitted curve at half-maximal effect. In short, it runs like this: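 Read-out is luminescence from luciferin formed by CYP2D6 turnover of a proluciferin substrate, recorded as relative luminescence units. Reactions ran 1 h at room temperature after NADPH regeneration solution was added.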
Background: In a reporter assay the amount or activity of a reporter protein is the signal.

For assay [10], the target named is Cytochrome P450 2C19 (Homo sapiens) (UniProt P33261). Put plainly: Cytochrome P450 Family 2 Subfamily C Member 19 (CYP2C19) small molecule antagonists: luciferase reporter qHTS assay (AID 1671197). Also: nearly all actives have a fitted effect of over 65% in size. Also: potency is read from the fitted curve at half-maximal effect. The procedure, abridged: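 Quantitative high-throughput screen of the Tox21 library using CYP2C19 with proluciferin substrate. Reaction: NADPH regeneration, 37C, 1 h, after 10 min compound preincubation at room temperature. Readout: luminescence.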

Assay [11] deals with Cytochrome P450 1A2 (Homo sapiens) (UniProt P05177). As to the kind of experiment: Cytochrome P450 Family 1 Subfamily A Member 2 (CYP1A2) small molecule antagonists: luciferase reporter qHTS assay (AID 1671199). Also: nearly all actives have a fitted effect of over 50% in size. Also: potency is read from the fitted curve at half-maximal effect. In short, it runs like this:
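P450-Glo CYP1A2, 1536-well qHTS: enzyme/proluciferin substrate + cpd (DMSO), 10 min RT; NADPH regen, 1 h RT; detection reagent, 20 min; luminescence, RLU.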

Assay [12] addresses Voltage-gated inwardly rectifying potassium channel KCNH2 (Homo sapiens) (UniProt Q12809). As to the kind of experiment: Human Ether-a-go-go-Related Gene (hERG) channel small molecule antagonists: fluorescence cell-based qHTS assay (AID 1671200). Also: nearly all actives have a fitted effect of over 50% in size. Also: potency is read from the fitted curve at half-maximal effect. In short, it runs like this:
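Channel function was assessed by thallium flux. Cells seeded the previous day and kept at 37 C took up FluxOR II dye over 1 h in the dark at room temperature, then sat another 10 min before stimulation.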
(In general: The hERG channel carries a current that helps repolarise heart muscle cells.)

In assay [13] the target is Cytochrome P450 3A4 (Homo sapiens) (UniProt P08684). As to the kind of experiment: Cytochrome P450 Family 3 Subfamily A Member 4 (CYP3A4) small molecule antagonists: luciferase reporter qHTS assay (AID 1671201). The procedure, abridged:
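Compounds in DMSO were pin-transferred onto CYP3A4 enzyme-substrate mix and held 10 min at room temperature. NADPH regenerating solution started the reaction for 1 h; luciferin detection reagent stopped it, and luminescence was read after 20 min.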

Assay [14] is described as follows: Caspase-3/7 induction in CHO-K1 cells by small molecules, qHTS assay (AID 1346980). Also: nearly all actives have a fitted effect of over 15% in size. In short, it runs like this: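 Luminescent Caspase-Glo 3/7 read (30min, room temperature) quantified apoptosis induction. Cells were wild-type CHO-K1, treated with compound for 17hr at 37 C and 5% CO2.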
The target in assay [15] is Cytochrome P450 2C9 (Homo sapiens) (UniProt P11712). As to the kind of experiment: Cytochrome P450 Family 2 Subfamily C Member 9 (CYP2C9) small molecule antagonists: luciferase reporter qHTS assay (AID 1671198). Also: nearly all actives have a fitted effect of over 50% in size. Also: potency is read from the fitted curve at half-maximal effect. In short, it runs like this: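 Enzyme-substrate mix preincubated with compound 10 min at room temperature; reaction started with NADPH regeneration solution, 1 h 37C. Luminescent luciferin product read after 20 min detection reagent.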

The target of assay [16] is Nuclear receptor subfamily 1 group I member 2 (Rattus norvegicus) (UniProt Q9R1A7). Put plainly: Rat pregnane X receptor (rPXR) activation by small molecules, qHTS assay (AID 1346983). Also: nearly all actives have a fitted effect of over 20% in size. The settings on record: rPXR luciferase reporter cells, One-Glo luminescence, 24 h; stronger effect = higher value. The procedure, abridged: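 Luminescent readout (One-Glo luciferase, 30 min room temperature) followed 24 hr compound treatment at 37 C of rPXR cells plated 2,000 per well and preincubated 5hr; qHTS format with compounds delivered in DMSO.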

Assay [17] concerns the target Nuclear receptor subfamily 1 group I member 2 (Homo sapiens) (UniProt O75469). Put plainly: Human pregnane X receptor (PXR) activation by small molecules, qHTS assay (AID 1346985). Also: nearly all actives have a fitted effect of over 40% in size. The procedure, abridged: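 DPX-2 cells (HepG2 co-transfected with a PXR response element and a CYP3A4-promoter luciferase construct) were seeded at 2,000 per well, rested 5 hr at 37C, then exposed to DMSO-dissolved compounds for 24 hr. Activation was read as luciferase luminescence.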

The target is the same in assay [18]. As to the kind of experiment: CYP3A4 induction through human pregnane X receptor (PXR) by small molecules, qHTS assay (AID 1346984). Also: nearly all actives have a fitted effect of over 40% in size. In short, it runs like this:
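Luminescence readout: luciferase signal after One-Glo (30 min, room temperature), following 3 h at 37C with 3uM final Luciferin-IPA P450 substrate. Cells were DPX-2 (HepG2, PXR/CYP3A4-luc co-transfected) dosed for 24 h.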

“And” between values parts separate entries of the source, which are not always exact repeats. Equal entries are not always repeated. Inconclusive results are not listed. Where a structure was tested more than once in an assay, its records may differ in their call. The source made the active and inactive calls. Unless noted, calls follow the shape of the dose curve; as a rule, active = well fitted curve in the direction sought with a large enough effect in the repeat runs; inconclusive = weak or mixed curves; inactive = no such curve, though single readings can be large; an effect the other way counts as inactive or inconclusive.
% is scaled to controls: 0 for no effect and ±100 for the full control effect.

Sequence of Cytochrome P450 1A2 (Homo sapiens) (P05177 whole entry, looked up): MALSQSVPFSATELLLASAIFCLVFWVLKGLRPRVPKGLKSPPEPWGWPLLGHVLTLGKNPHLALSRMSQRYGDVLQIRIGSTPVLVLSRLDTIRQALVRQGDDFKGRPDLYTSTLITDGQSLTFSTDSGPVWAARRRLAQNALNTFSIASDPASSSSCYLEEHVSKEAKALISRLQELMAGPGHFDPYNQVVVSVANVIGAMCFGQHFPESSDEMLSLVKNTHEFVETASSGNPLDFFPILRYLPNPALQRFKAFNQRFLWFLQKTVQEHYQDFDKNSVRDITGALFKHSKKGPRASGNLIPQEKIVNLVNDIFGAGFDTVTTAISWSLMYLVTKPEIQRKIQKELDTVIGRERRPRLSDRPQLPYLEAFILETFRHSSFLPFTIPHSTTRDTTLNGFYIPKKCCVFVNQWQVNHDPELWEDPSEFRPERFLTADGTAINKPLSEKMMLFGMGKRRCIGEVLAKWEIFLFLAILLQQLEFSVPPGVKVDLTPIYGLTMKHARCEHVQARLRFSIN
Sequence of Cytochrome P450 2C19 (Homo sapiens) (P33261 whole entry, looked up): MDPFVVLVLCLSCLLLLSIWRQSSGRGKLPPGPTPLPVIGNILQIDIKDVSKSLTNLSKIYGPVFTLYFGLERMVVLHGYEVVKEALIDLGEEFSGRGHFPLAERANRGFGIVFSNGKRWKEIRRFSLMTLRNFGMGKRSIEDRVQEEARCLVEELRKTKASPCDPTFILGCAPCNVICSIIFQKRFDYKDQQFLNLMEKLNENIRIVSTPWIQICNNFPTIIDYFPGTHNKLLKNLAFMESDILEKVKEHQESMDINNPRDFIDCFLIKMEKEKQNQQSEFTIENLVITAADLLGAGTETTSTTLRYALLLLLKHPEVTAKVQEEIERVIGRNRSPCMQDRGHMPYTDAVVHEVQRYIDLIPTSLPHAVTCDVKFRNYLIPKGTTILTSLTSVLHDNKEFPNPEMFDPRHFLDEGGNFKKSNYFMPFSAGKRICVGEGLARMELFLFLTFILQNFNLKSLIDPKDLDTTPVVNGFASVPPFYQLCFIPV
Sequence of Acetylcholinesterase (Homo sapiens) (P22303 whole entry, looked up): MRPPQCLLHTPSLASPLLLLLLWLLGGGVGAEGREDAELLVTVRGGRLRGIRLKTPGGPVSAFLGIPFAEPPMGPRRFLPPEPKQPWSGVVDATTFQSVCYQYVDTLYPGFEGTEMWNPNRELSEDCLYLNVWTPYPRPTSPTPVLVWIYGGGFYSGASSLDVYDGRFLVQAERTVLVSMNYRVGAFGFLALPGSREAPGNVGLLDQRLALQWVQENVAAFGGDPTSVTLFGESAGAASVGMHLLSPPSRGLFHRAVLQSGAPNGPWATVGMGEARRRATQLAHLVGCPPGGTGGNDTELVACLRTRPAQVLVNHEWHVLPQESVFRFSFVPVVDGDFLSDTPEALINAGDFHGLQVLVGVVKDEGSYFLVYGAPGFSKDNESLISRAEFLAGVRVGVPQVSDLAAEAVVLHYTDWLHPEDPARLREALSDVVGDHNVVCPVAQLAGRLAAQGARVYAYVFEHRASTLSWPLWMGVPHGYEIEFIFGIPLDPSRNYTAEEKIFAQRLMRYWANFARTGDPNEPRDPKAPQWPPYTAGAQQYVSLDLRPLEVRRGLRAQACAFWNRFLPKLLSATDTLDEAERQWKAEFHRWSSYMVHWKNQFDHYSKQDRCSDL
Sequence of Cytochrome P450 2C9 (Homo sapiens) (P11712 whole entry, looked up): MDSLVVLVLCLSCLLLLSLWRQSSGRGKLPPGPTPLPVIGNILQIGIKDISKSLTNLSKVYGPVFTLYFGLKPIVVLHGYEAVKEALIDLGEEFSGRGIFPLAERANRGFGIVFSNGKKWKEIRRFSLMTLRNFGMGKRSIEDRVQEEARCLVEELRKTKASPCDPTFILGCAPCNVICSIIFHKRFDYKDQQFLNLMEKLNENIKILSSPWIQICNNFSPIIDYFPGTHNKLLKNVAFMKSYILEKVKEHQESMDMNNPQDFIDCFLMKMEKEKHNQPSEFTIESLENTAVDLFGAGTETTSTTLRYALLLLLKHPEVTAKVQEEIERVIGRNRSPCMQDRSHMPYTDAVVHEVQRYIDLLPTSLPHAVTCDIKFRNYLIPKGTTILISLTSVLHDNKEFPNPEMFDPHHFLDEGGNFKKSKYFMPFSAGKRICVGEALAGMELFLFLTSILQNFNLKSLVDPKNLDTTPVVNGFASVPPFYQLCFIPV
Sequence of Cytochrome P450 2D6 (Homo sapiens) (P10635 whole entry, looked up): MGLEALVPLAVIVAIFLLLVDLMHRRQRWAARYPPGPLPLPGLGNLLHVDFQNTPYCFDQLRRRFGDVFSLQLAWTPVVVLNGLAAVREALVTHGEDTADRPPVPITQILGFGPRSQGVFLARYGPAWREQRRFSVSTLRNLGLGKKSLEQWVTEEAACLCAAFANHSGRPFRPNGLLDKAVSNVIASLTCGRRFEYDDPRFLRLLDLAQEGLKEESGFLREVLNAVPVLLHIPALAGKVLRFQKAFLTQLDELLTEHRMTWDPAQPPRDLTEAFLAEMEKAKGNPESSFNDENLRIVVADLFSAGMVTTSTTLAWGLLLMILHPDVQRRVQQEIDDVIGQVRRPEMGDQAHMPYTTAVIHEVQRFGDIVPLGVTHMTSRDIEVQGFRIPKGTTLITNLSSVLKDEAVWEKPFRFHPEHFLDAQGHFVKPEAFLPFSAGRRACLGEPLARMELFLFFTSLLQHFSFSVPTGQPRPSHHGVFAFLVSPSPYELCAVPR
Sequence of Cytochrome P450 3A4 (Homo sapiens) (P08684 whole entry, looked up): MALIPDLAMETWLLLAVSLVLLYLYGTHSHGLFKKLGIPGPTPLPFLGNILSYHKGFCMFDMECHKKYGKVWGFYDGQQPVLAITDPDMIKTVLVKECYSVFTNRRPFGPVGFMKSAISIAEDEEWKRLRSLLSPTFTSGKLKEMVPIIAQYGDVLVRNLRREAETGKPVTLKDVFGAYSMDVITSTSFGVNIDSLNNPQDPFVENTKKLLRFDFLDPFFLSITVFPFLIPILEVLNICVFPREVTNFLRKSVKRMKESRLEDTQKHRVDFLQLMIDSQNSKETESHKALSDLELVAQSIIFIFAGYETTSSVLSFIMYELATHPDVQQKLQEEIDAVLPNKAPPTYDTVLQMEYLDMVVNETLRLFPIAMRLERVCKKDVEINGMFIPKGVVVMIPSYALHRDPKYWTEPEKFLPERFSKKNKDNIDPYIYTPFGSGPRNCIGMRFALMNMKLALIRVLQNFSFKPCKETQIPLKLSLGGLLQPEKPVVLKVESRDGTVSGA
Sequence of Nuclear receptor subfamily 1 group I member 2 (Homo sapiens) (O75469 whole entry, looked up): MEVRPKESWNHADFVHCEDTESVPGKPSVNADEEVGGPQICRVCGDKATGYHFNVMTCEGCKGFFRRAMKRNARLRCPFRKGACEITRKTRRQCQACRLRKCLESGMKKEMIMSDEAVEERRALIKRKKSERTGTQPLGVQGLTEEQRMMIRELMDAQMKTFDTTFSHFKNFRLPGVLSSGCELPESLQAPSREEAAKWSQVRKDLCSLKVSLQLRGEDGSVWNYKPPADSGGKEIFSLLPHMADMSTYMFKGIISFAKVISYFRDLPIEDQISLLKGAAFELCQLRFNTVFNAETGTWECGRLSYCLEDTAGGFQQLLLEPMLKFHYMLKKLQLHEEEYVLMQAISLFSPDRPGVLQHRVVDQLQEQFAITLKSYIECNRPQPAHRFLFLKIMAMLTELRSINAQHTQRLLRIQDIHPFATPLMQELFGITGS
Sequence of Voltage-gated inwardly rectifying potassium channel KCNH2 (Homo sapiens) (Q12809 whole entry, looked up): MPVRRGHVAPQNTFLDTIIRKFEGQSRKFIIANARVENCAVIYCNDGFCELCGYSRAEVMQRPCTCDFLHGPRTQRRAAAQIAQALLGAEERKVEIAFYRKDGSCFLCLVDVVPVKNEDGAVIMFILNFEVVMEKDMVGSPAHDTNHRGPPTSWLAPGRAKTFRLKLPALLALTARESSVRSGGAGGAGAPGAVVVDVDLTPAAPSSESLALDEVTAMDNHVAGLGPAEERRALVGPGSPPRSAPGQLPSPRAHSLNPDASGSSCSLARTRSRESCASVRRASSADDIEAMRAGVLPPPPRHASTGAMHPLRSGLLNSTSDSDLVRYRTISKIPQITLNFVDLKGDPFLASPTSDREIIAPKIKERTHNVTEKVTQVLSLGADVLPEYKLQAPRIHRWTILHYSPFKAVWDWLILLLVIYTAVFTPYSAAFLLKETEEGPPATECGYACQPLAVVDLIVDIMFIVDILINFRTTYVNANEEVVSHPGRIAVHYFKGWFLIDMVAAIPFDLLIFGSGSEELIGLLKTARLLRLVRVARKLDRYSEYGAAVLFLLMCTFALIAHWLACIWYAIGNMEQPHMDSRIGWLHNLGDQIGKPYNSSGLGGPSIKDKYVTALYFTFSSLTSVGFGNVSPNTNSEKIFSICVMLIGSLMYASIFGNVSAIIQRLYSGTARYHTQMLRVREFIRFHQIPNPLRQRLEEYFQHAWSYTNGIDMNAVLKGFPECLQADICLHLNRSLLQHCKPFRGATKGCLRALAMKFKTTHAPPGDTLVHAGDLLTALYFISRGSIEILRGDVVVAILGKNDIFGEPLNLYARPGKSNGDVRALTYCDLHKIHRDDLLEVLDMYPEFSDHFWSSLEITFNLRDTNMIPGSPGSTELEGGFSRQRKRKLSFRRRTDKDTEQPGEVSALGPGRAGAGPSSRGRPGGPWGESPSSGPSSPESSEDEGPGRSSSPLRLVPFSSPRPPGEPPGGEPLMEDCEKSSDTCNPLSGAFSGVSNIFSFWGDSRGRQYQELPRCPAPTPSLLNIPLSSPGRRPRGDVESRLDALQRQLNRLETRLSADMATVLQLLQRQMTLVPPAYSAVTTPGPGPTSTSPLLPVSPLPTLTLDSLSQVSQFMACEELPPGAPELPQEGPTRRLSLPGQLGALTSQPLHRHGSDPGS

Take `NNC(N)=S`: the Potency result in assay [1], in assay [3], in assay [5], in assay [6], in assay [7] and in assay [8] was “inactive” in each case. Also, the Potency entry in assay [9], in assay [12] and in assay [13] was “inactive” throughout. The Potency is 25.3 µM (active) and 48.6 µM (active) in assay [2]; 56.6 µM (active) and 21.7 µM (active) in [4]; 73.8 µM (active) in [10]; 20.8 µM (active) and 31.7 µM (active) in assay [11].
On to `CCCCCCOC(=O)c1ccccc1C(=O)OCCCCCC`, for which the Potency result in assay [2], in assay [14], in assay [3], in assay [5], in [6] and in assay [7] was “inactive” each time. Besides, the Potency entry in [8], in [9] and in assay [12] was “inactive” throughout. The Potency in assay [4] is 55.6 µM (active) and inactive; in assay [10] it was 20.4 µM (active) and 7.96 µM (active); in assay [15] it was 25.7 µM (active) and 7.96 µM (active); in [11], 22.9 µM (active) and 10 µM (active).
Regarding `O=C(Nc1ccc(Br)cc1)c1cc(Br)cc(Br)c1O`, the Potency entry in assay [1], in [14], in [5], in assay [6], in assay [7] and in [8] was “inactive” throughout. The Potency entry in [10] and in assay [12] was “inactive” throughout. Besides, the Potency in [4] was 13.6 µM (active) and 13.7 µM (active) and 21.1 µM (active); in assay [9], 79.6 µM (active) and inactive; in assay [15] it was 35.5 µM (active) and 17.8 µM (active) and 15.5 µM (active); in [11], 2.82 µM (active) and 35.6 µM (active) and 17.4 µM (active). For the same molecule, the max activation in [16] is -12.3% (inactive). Further, the result in assay [17] was inactive.
Take `C=CC(=O)OCCO`: the Potency result in [1], in [14], in assay [3], in assay [4], in [6] and in [7] was “inactive” throughout. Besides, the Potency result in assay [8], in assay [9], in assay [10], in [15], in assay [12] and in [13] was “inactive” each time.
Take `CCC(=O)O[C@H]1CC[C@H]2[C@@H]3CCC4=CC(=O)CC[C@]4(C)[C@H]3CC[C@]12C`: the Potency entry in assay [2], in assay [14], in assay [3], in [4], in [5] and in assay [6] was “inactive” throughout. Moreover, the Potency entry in assay [7], in [8], in assay [9] and in assay [11] was “inactive” throughout. In assay [16], the max activation is -2.06% (inactive). Besides, the result in assay [18] and in assay [17] was inactive. Also, the Potency in [10] is 17.8 µM (active) and inactive; in assay [15], 25.2 µM (active) and 30.9 µM (active); in assay [12] it was 34.7 µM (active).
As to `CCN(CC)N=O`, the Potency entry in assay [1], in [14], in assay [3], in assay [4], in assay [5] and in assay [6] was “inactive” each time. The Potency entry in [7], in assay [8], in assay [9], in assay [15], in [11] and in [12] was “inactive” in each case. Further, in [13], the Potency entry was “inactive”. Moreover, the Potency in assay [10] was 22.6 µM (active).

Source of the values: PubChem BioAssay (Tox21).
